# Assay results published in PubChem BioAssay AID2314 (National Center for Advancing Translational Sciences (NCATS), 2010).
# Among all 300,000 compounds or so, about 37,000 (12%) were called active. No stated cut-off is given here; in the data, active means max response mostly above about 13% (no sharp cut-off); inactive means mostly below about 14%. Only a selection was taken, and actives are over-represented in it overall.
# Experiment: Cycloheximide Counterscreen for Small Molecule Inhibitors of Shiga Toxin; further: read at 38.3 µM for the half of the compounds with a filed dose; 0% is about no effect
# Settings: cell reporter, cycloheximide protein synthesis inhibition counterscreen; hits give high values
row,SMILES,max response
1,CC(=O)c1ccc(NC(=O)C(C)N(C)CC(=O)Nc2ccccc2Cl)cc1 (stereo unspecified),5.03% (inactive)
2,CCc1ccc(NC(=O)CC2C(=O)NCCN2C(=S)Nc2ccccc2)cc1 (stereo unspecified),5.14% (inactive)
3,CCn1c(=S)sc2c(=O)n(CC(=O)Nc3ccc(OC)cc3)c(C)nc21,-0.488% (inactive)
4,CCN(c1cccc(C)c1)S(=O)(=O)c1ccc(-c2coc(C)n2)cc1,-4.01% (inactive)
5,COc1ccc(C(=O)Nc2nncs2)c(OC)c1,34.6% (active)
6,COc1ccc(NC(=O)N2CCC(Cc3ccccc3)CC2)cc1,19.5% (active)
7,O=S(=O)(c1ccc(F)cc1)n1ccc(-c2cnc(-c3ccccc3)s2)n1,1.13% (inactive)
8,O=C(Nc1nonc1-c1ccc(Cl)cc1)c1ccco1,7.55% (inactive)
9,O=C(CN1C(=O)CC(c2ccccc2)=Nc2ccccc21)NC1CCCCC1,-1.57% (inactive)
10,CCOC(=O)C1CCCN(S(=O)(=O)c2ccc3c(c2)C(C)(C)C(=O)N3C)C1 (stereo unspecified),-2.15% (inactive)
11,CCOC(=O)c1ccc(NC(=S)N2CCN(c3ccccn3)CC2)cc1,-2.76% (inactive)
12,COCc1c(N)c(C)nc(Cl)c1C#N,14% (active)
13,O=C(COC(=O)c1ccco1)NCc1ccc(Cl)cc1,4.34% (inactive)
14,CCOC(=O)C1(CCOc2ccccc2)CCN(Cc2cc(OC)c(O)cc2Cl)CC1,-2.51% (inactive)
15,Cc1ccccc1CN(c1ccc(C(=O)NCC2CCCO2)cc1)S(C)(=O)=O (stereo unspecified),-5.23% (inactive)
16,COc1cccc(OC)c1C(=O)Nc1nnc(C(C)C)s1,-1.98% (inactive)
17,COC(=O)C1C(=O)c2c([nH]c(C(=O)OCCSC)c2C)CC1C (stereo unspecified),51.7% (active)
18,Cc1cccc(C(=O)c2cccc(C)c2)c1,0.416% (inactive)
19,CC(Cc1cccs1)NC(=O)NC1CCCCC1 (stereo unspecified),12% (inactive)
20,O=C(NC(=O)c1ccccc1)Nc1ccccc1O,38.7% (active)
21,Cc1ccsc1-c1cc(C(=O)O)c2c(ccc3ccccc32)n1,16.2% (inactive)
22,Cc1ccc(Nc2nc(-c3sc(NC(=O)c4ccccc4)nc3C)cs2)cc1,8.35% (inactive)
23,O=C(c1ccccc1F)N1CCN(S(=O)(=O)c2ccc(Br)cc2)CC1,-10.6% (inactive)
24,CC1CCC2CCCCC2N1C(=O)c1cc([N+](=O)[O-])cc([N+](=O)[O-])c1 (stereo unspecified),10.4% (inactive)

row,SMILES,max response
1,CCc1nn(CC(=O)N2CCN(c3cc(C)ccc3C)CC2)c(=O)c2cc3occc3n12,-8.63% (inactive)
2,O=C(NCc1cccs1)c1cc(-c2ccccn2)nc2ccc(Br)cc12,-5.76% (inactive)
3,O=C(Nc1nnc(C2CC2)s1)c1ccccn1,34.9% (active)
4,Cc1ccc(C2CCN(C(=S)Nc3cccc(Cl)c3)C2)cc1 (stereo unspecified),23.2% (active)
5,COc1ccc(C)cc1-n1nnnc1SCC(=O)c1cc(C)n(Cc2ccco2)c1C,27.1% (inactive)
6,O=C(C[n+]1cc(-c2ccc(Cl)c(Cl)c2)n2c1CCC2)c1cccs1,-1.98% (inactive)
7,COc1ccc(NC(=O)C(=O)NCC(=O)Nc2cccc(C(F)(F)F)c2)cc1,-1.93% (inactive)
8,COc1ccc(CCNC(=O)/C(C#N)=C2\N=C(NC(=O)c3cccs3)c3ccccc32)cc1,-2.25% (inactive)
9,O=C(Nc1ccc2c(c1)C(=O)OC2)Nc1cccc2ccccc12,8.24% (inactive)
10,COc1ccc(NC(=O)c2sc3nc(C)nc(N4CCN(c5ccccn5)CC4)c3c2C)c(OC)c1,-5.96% (inactive)
11,Cc1cc(C)c(C#N)c(SCc2ccc3c(c2)OCO3)n1,-2.14% (inactive)
12,CC(NC(=O)c1cc(-c2ccccc2)on1)c1ccccc1 (stereo unspecified),3.69% (inactive)
13,O=C(Nc1ccn(Cc2ccccc2)n1)c1cccc(F)c1,39% (active)
14,O=C(COC(=O)c1cccs1)NCc1cccs1,16.3% (active)
15,Cc1ccnc(N2CCN(C(=O)CSc3nc4ccccc4nc3N3CCCCC3)CC2)c1,-5.65% (inactive)
16,CC(C)CNS(=O)(=O)c1ccc(CCC(=O)NCc2ccc(Cl)cc2)cc1,-1.7% (inactive)
17,COc1cc(/C=C2/C(=O)ON=C2C)ccc1OCc1cccc(F)c1,27.9% (inactive)
18,N/C(=N\OC(=O)N1c2ccccc2Sc2ccccc21)c1ccc(Br)cc1,-1.54% (inactive)
19,COc1cccc(NC(=O)N2C3CCCC2CC(NC(C)=O)C3)c1 (stereo unspecified),-3.34% (inactive)
20,Cc1ccc(-c2cc(C(=O)N3CCC4(CC3)OCCO4)no2)cc1,24.4% (active)
21,Cc1ccc(-n2nc3ccc(NC(=O)/C=C/c4ccco4)cc3n2)cc1C,30.3% (inactive)
22,O=C(NNC(=O)C1C2CCC(C2)C1C(=O)O)c1ccc(Cl)cc1 (stereo unspecified),17.2% (active)
23,CCC(C)N(C)C1CCN(C(=S)Nc2ccc(OC)cc2)CC1 (stereo unspecified),2.11% (inactive)
24,COc1ccc(C2Nc3ccccc3C(=O)N2Cc2ccccc2)cc1Cn1nnc2ccccc21 (stereo unspecified),-1.8% (inactive)

row,SMILES,max response
1,Cc1cc(-c2ccc(/C=N/n3cnnc3)o2)c([N+](=O)[O-])cc1C,12.6% (inactive)
2,CN(C)c1ccc(-c2nnc(-c3cccnc3)o2)cc1,56.2% (active)
3,O=C(NCCOc1ccccc1F)Nc1ccc(Br)cc1,41.8% (active)
4,CN(c1ccccc1)c1ccc([N+](=O)[O-])c2nonc12,12% (active)
5,N/C(=N\OC(=O)/C=C/c1ccccc1)c1ccc(Br)cc1,1.02% (inactive)
6,CC(=O)Oc1ccc2c(=O)oc(-c3ccc([N+](=O)[O-])cc3)nc2c1,1.51% (inactive)
7,Cc1nccc(-c2ccc(-n3c(C)ccc3C)cc2)n1,1.97% (inactive)
8,COc1cccc(C(C(=O)NC2CCCC2)N(C(=O)c2ccco2)c2cccc(C(C)=O)c2)c1OC (stereo unspecified),3.33% (inactive)
9,CN(C(=O)c1cccc([N+](=O)[O-])c1)c1ccccc1C(=O)NCc1ccccc1,-2.25% (inactive)
10,COc1cccc(OC)c1OCCN1CCN(C(=O)c2ccco2)CC1,-3.58% (inactive)
11,Cc1cccc(C)c1NC(=S)N(Cc1cccnc1)Cc1ccccc1Cl,-3.98% (inactive)
12,COc1cccc(NC(=O)C(Sc2nc3ccccc3c(=O)n2CC(C)C)c2ccccc2)c1 (stereo unspecified),0.135% (inactive)
13,O=c1c2ccccc2nc2n1C(CSCc1ccccc1)CS2 (stereo unspecified),-1.46% (inactive)
14,O=C(NCc1cn2ccsc2n1)Nc1ccc(Cl)cc1,1.41% (inactive)
15,Cn1nnc2cc(C(=O)NCCC3=CCCCC3)ccc21,36.9% (active)
16,O=[N+]([O-])c1cccc(S(=O)(=O)NCc2ccccn2)c1,-2.36% (inactive)
17,CCOP(=O)(OCC)C(Nc1cccc(C)c1)c1ccc(F)cc1 (stereo unspecified),-1.31% (inactive)
18,Cc1cccc(NC(=S)NCCc2ccc(Cl)cc2)c1C,17.3% (active)
19,CC(=O)c1ccc(S(=O)(=O)N2CCN(C(=O)/C=C/c3ccc4ccccc4n3)CC2)cc1,-1.24% (inactive)
20,O=C(NCCc1ccccc1Cl)C1CCC(=O)N(CCCc2ccccc2)C1 (stereo unspecified),-1.41% (inactive)
21,CN(CC(=O)Nc1ccc(F)cc1)CC(=O)Nc1ccc(Cl)c(S(=O)(=O)N2CCOCC2)c1,-2.41% (inactive)
22,CCOC(=O)c1c(S(=O)(=O)NCC(=O)Nc2ccc(C)cc2)c(C)n(C)c1C,-0.626% (inactive)
23,Cc1ccccc1C1=NC(C(F)(F)F)(C(F)(F)F)c2c(n(-c3ccc(F)cc3)c(=O)[nH]c2=O)N1,-1.61% (inactive)
24,CN(CC(=O)Nc1cccc(F)c1)CC(=O)Nc1cccc([N+](=O)[O-])c1,13.6% (inactive)

row,SMILES,max response
1,O=C(/C=C/c1ccc(OCc2c(F)cccc2Cl)cc1)N1CCOCC1,27.3% (active)
2,CC1(c2cccc([N+](=O)[O-])c2)CC(C)(C)N(C(=O)c2ccccc2)c2ccccc21 (stereo unspecified),4.81% (inactive)
3,CC1(C)CC(=O)C/C(=N\NC(=O)c2cccs2)C1,1.56% (inactive)
4,CCCCN(Cc1ccccc1)C(=O)C1CCN(Cc2sccc2C)CC1,-5% (inactive)
5,COc1cc(/C=N/Nc2nn3cnnc3c3ccccc23)cc(OC)c1OC,17.3% (inactive)
6,S=c1[nH]cc(-c2ccc(Cl)cc2)n1-c1ccccc1,9.09% (inactive)
7,CCCc1ccc(OCc2ccc(C(=O)N/N=C/c3cccc([N+](=O)[O-])c3)o2)c(OC)c1,-2.18% (inactive)
8,COc1cc(/C=N/NC(=O)c2cccnc2)ccc1OC(=O)c1cccc(Br)c1,-6.4% (inactive)
9,CCN(CC)CCCNC(=O)CCn1nc(-c2ccc(Cl)cc2)ccc1=O,-2.58% (inactive)
10,Cc1ccc(NS(=O)(=O)c2ccc3c(c2)oc(=O)n3C)c(C)c1,0.896% (inactive)
11,Cc1cccc(-n2c(=O)c3c(C)c(C)sc3n(CC(N)=O)c2=O)c1,-0.167% (inactive)
12,CC(C)CC(CC(C)C)=NNC(=O)c1ccc(CSc2nncn2C)cc1,-1.48% (inactive)
13,Cc1ccc(S(=O)(=O)N(CC(=O)NCc2ccco2)c2ccccc2C)cc1,-4.61% (inactive)
14,O=C(NC(=S)NC1CCS(=O)(=O)C1)c1cccc([N+](=O)[O-])c1 (stereo unspecified),-1.9% (inactive)
15,C=CCOC(=O)C1=C(C)NC(C)=C(C(=O)OCC=C)C1c1cccs1,63.9% (active)
16,CC(C)=C1SC(N2CCN(c3ccc(C)c(Cl)c3)CC2)=NC1=O,-1.62% (inactive)
17,CCN1CCN(C(=O)C2CCN(S(=O)(=O)c3cc(Cl)ccc3Cl)CC2)CC1,-1.01% (inactive)
18,CCCC[C@H]1COCCS(=O)(=O)N1Cc1cccc(Cl)c1,0.203% (inactive)
19,CC(=O)c1ccc(NC(=O)c2ccc3c(Cl)c4c(nc3c2)CCCC4)cc1,-0.107% (inactive)
20,Cc1ccc(-c2nn(C(C)(C)C)c3ncnc(N)c23)cc1,-0.92% (inactive)
21,O=C(c1ccc(Br)o1)N1CCN(CCOc2ccccc2)CC1,-3.01% (inactive)
22,COc1ccc(C=C(C#N)C#N)c(CSc2ccccn2)c1,-3.44% (inactive)
23,O=C(NCCCN1CCOCC1)c1ccc(N2CCCC2)c([N+](=O)[O-])c1,1.3% (inactive)
24,Cc1csc(NC(=S)Nc2cccc(Cl)c2)n1,41.1% (active)
